Sampled rows, rich in hits. Any-hit rate of the full collection: about 3.2%.
MEKK3 PB1 HTS: raises or lowers MEK5 binding to the human MEKK3 PB1 domain. Q99759. bead-based flow cytometry, Alexa488-MEK5 binding to MEKK3; actives lie on both sides; 0 = blocked by unlabeled MEK5, 100 = vehicle. binding response (% of control), % at 10 µM. hit rate 1.4% among 290,000;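 active = binding response more than 3 SD above or below the average of its plate-row segment, actives on both sides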;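 note: Alexa488 bead fluorescence after subtracting the streptavidin-only scavenger bead signal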
NRP1-CendR mod: modulators of CendR peptide binding to human neuropilin-1. FAM-RPARPAR peptide binding to NRP-1, fluorescence polarization. inhibition, % at 25 µM. hit rate 0.85% among 360,000. AID 602438;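 active = inhibition or corrected inhibition above about 18%, plus a signal ratio from 0.5 to 1.5, limit read from the data, passing the limit was not always enough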
Target sequence (O14786 whole entry, looked up): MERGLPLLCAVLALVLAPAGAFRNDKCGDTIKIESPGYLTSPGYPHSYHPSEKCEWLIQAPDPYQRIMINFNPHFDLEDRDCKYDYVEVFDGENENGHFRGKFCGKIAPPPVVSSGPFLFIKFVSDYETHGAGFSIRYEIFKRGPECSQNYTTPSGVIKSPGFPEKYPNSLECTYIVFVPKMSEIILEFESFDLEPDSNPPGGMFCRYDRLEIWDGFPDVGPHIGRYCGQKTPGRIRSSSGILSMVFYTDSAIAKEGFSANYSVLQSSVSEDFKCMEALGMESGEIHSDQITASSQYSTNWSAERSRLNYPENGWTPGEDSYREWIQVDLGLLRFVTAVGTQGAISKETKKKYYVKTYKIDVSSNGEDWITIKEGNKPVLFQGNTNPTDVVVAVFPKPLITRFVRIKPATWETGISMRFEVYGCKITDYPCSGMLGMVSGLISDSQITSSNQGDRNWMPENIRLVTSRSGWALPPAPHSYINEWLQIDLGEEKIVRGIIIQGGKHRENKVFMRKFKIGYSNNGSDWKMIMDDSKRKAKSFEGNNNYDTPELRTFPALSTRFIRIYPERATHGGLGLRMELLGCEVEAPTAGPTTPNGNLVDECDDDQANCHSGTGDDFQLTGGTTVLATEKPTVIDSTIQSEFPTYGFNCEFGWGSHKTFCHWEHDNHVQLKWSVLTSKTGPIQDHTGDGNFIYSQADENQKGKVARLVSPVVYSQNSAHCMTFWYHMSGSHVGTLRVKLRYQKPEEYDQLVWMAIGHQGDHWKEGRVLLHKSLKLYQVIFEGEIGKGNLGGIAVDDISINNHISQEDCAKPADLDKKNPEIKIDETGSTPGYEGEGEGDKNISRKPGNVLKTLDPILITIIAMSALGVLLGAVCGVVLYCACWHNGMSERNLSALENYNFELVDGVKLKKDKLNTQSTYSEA
MEKK2 mut-MEK5: signal of MEK5 binding to mutant human MEKK2 PB1 domain; bead flow cytometry, Alexa488-MEK5 binding to MEKK2 mutant; hit rate 0.35% among 290,000; percent response, % at 10 µM; in the data active = percent response above about 24%, passing the limit was not always enough
SKN-1 block: blocks SKN-1 activity in C. elegans. C. elegans VP596 Pgst-4::GFP/RFP ratio, acrylamide-induced, 24 h. inhibition, % at 21.8 µM. hit rate 0.49% among 360,000. AID 624304;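 active = interference check ratio from 0.5 to 1.5 plus GFP to RFP signal ratio inhibition reaching or exceeding a fixed threshold, cut at about 30% in these data, passing the limit was not always enough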
MEKK2 WT-MEK5: raises or lowers MEK5 binding to wildtype human MEKK2 PB1 domain; bead flow cytometry, Alexa488-MEK5 binding to MEKK2 WT; actives lie on both sides; Q9Y2U5; binding response (% of control), % at 10 µM; hit rate 1.1% among 290,000; in the data active = binding response below about 67% or above about 130%
MEKK2wt confirm: raises or lowers MEK5 binding to wildtype human MEKK2, retest | shares compounds with MEKK3 PB1 HTS | bead flow cytometry, Alexa488-MEK5 binding to MEKK2 WT; actives lie on both sides | binding response (% of control), % at 10 µM | hit rate 2.4% among 5,900; in the data active = binding response below about 16% or above about 210%; inactive = in between
MEKK2mut confirm: signal of MEK5 binding to mutant human MEKK2, retest. shares compounds with MEKK3 PB1 HTS. bead flow cytometry, Alexa488-MEK5 binding to MEKK2 mutant. percent response, % at 10 µM. hit rate 2% among 5,900; in the data active = percent response mostly above about 71%, no sharp cut-off; inactive = mostly below about 38%;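 note: higher means compound restores mutant binding toward wildtype level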
MEKK3-MEK5 inh: MEKK3-MEK5 PB1 inhibition, single concentration confirmation | shares compounds with MEKK3 PB1 HTS | bead flow cytometry, Alexa488-MEK5 binding to MEKK3; active compounds read low | binding response (% of control), % at 10 µM | hit rate 1.8% among 5,900 | AID 1894;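 active = binding response below 72% of control, or above a set upper limit, though filed actives all read lower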;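 note: lower values mean stronger disruption of MEK5 binding to MEKK3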
Each line names hits and unclear results; the compound was inactive in the other large screens (follow-up assays come after a bar, where shown); ! = not active in a repeat; [ ] = another dose, or the depositor's remark.

CCCNC(=O)C1(C)CCN(C(=O)c2c(Cl)cccc2Cl)C1 (stereo not drawn)	none (no result: MEKK3 PB1 HTS, MEKK2 mut-MEK5, MEKK2 WT-MEK5)
COc1ccccc1CN1CCCC(C(=O)N(C)Cc2ccccc2)C1 (stereo not drawn)	none
O=C(CNC(=O)c1ccc(S(=O)(=O)N2CCCC2)cc1)N/N=C/c1ccccc1Cl	MEKK3 PB1 HTS 73.0[inhibitor] | MEKK2wt confirm inactive | MEKK2mut confirm inactive | MEKK3-MEK5 inh inactive
CCOC(=O)c1sc(NC(=O)Nc2ccc(Cl)cc2)cc1C	MEKK2 WT-MEK5 138.0 | MEKK2wt confirm -2.0[inhibitor] | MEKK2mut confirm inactive | MEKK3-MEK5 inh inactive
COCc1cc(C)n(CC(=O)Nc2ccccc2C(=O)OC)c(=O)c1C#N	MEKK3 PB1 HTS 2.0[inhibitor], MEKK2 WT-MEK5 2.0[inhibitor] | MEKK2wt confirm inactive | MEKK2mut confirm inactive | MEKK3-MEK5 inh inactive
CC1=C(C#N)C(=O)NC(=O)/C1=C/c1ccc(-c2ccc(S(N)(=O)=O)cc2)o1	MEKK3 PB1 HTS 7.0[inhibitor], MEKK2 WT-MEK5 3.0[inhibitor] | MEKK2wt confirm inactive | MEKK2mut confirm inactive | MEKK3-MEK5 inh inactive
O=C(c1ccc(Cl)cc1)C1CCCN(Cc2cnn(-c3ccccc3)c2)C1 (stereo not drawn)	MEKK2 WT-MEK5 148 | MEKK2wt confirm inactive | MEKK2mut confirm inactive | MEKK3-MEK5 inh inactive
CCOC(=O)C(CC)c1cc2n(c(=O)c1C#N)CCC21OCCO1 (stereo not drawn)	none (no result: MEKK3 PB1 HTS, MEKK2 mut-MEK5, MEKK2 WT-MEK5)
O=[N+]([O-])c1ccc(O)c(C=Nc2ccc3c(c2)OCCO3)c1	MEKK3 PB1 HTS 142 | MEKK2wt confirm inactive | MEKK2mut confirm inactive | MEKK3-MEK5 inh inactive
Cc1cccc(S(=O)(=O)NC(=O)C2(C)CCN2C(=O)c2cccc(F)c2)c1 (stereo not drawn)	none (no result: MEKK3 PB1 HTS, MEKK2 mut-MEK5, MEKK2 WT-MEK5)
CC(NCCCOc1cccc2ccccc12)c1ccccc1 (stereo not drawn)	MEKK2 WT-MEK5 175 | MEKK2wt confirm inactive | MEKK2mut confirm inactive | MEKK3-MEK5 inh inactive
Cc1ccc2cc(C#N)c(SCC(=O)N3CCCC3)nc2c1	MEKK3 PB1 HTS 45[inhibitor], MEKK2 WT-MEK5 43[inhibitor] | MEKK2wt confirm inactive | MEKK2mut confirm inactive | MEKK3-MEK5 inh inactive
O=C(Nc1ccc(N2CCOCC2)cc1)c1ccc(Cl)c(S(=O)(=O)N2CCCCC2)c1	none (no result: MEKK3 PB1 HTS, MEKK2 mut-MEK5, MEKK2 WT-MEK5)
O=C(NC1CCCc2c1cnn2-c1ccccc1F)c1ccncc1 (stereo not drawn)	none (no result: MEKK3 PB1 HTS, MEKK2 mut-MEK5, MEKK2 WT-MEK5)
Cc1ccc(NC(=O)c2ccc(NCCCN3CCC(C)CC3)c([N+](=O)[O-])c2)cc1F	MEKK2 WT-MEK5 158 | MEKK2wt confirm inactive | MEKK2mut confirm inactive | MEKK3-MEK5 inh inactive
COC(=O)C1(C(=O)OC)C[C@H](c2ccc(OC)cc2)N(Cc2ccccc2OC)[C@@H]1c1ccccc1	none (no result: MEKK3 PB1 HTS, MEKK2 mut-MEK5, MEKK2 WT-MEK5)
Cn1c(SCC#N)nc2ccccc2c1=O	MEKK3 PB1 HTS 128 | MEKK2wt confirm inactive | MEKK2mut confirm inactive | MEKK3-MEK5 inh inactive
COc1cc2c(cc1NC(=O)c1cc(-c3cccnc3)nc3ccc(C)cc13)oc1ccccc12	none
Nc1nc(Nc2ccccc2)n[nH]1	MEKK3 PB1 HTS 74.0[inhibitor] | MEKK2wt confirm inactive | MEKK2mut confirm inactive | MEKK3-MEK5 inh inactive
CN1CCc2nc(SCc3ccc(C(C)(C)C)cc3)c(C#N)cc2C1	MEKK2 WT-MEK5 142 | MEKK2wt confirm inactive | MEKK2mut confirm inactive | MEKK3-MEK5 inh inactive
C/C(=N\NC(=O)c1cccc(F)c1)c1ccc(NC(=O)Cc2ccccc2)cc1	none
CC1=C(C(=O)N(C(C)C)C(C)C)CC(CC(=O)NCCN2CCOCC2)C(=O)N1CCCN1CCCC1=O (stereo not drawn)	none (no result: MEKK3 PB1 HTS, MEKK2 mut-MEK5, MEKK2 WT-MEK5)
CN(C(=O)c1ccc(Cl)c([N+](=O)[O-])c1)C1(C)CCS(=O)(=O)C1 (stereo not drawn)	none (no result: MEKK3 PB1 HTS, MEKK2 mut-MEK5, MEKK2 WT-MEK5)
Cc1cc(=O)oc2cc(OCC(=O)NC3CCCCC3)ccc12	none
COc1ccccc1CNc1nc(Nc2ccc(C)cc2C)c2sccc2n1	none (no result: MEKK3 PB1 HTS, MEKK2 mut-MEK5, MEKK2 WT-MEK5)
CCOC(=O)N1CCN(C(=O)C[C@@H]2C[C@@]3(C(=O)OC)CCCCC=C3N(CCc3ccc(OC)c(OC)c3)C2=O)CC1	none (no result: MEKK3 PB1 HTS, MEKK2 mut-MEK5, MEKK2 WT-MEK5)

Source: PubChem BioAssay
